Source: PubChem BioAssay

experiment: probe aNOTCH2 binding on compound microarray – biochemical, small-molecule microarray, 635/667 nm fluorescence, primary screen (AID 1121); conditions: higher = more signal;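 note: score merges feature fluorescence read at 667 nm with its signal to noise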

SMILES | composite z-score
C=C(COC)/C(=C/C[C@H](OC(C)=O)c1ccc(CO)o1)c1cc(C(=O)OC)ccc1OC | -0.155
O=C(NCCN1CCOCC1)C1N=C(c2ccc(OCCCO)cc2)N(c2ccccc2)O1 (stereo unspecified) | 0.119
COCCOC(=O)N1C(=O)[C@@]2(c3cc(C#CCCO)ccc31)[C@H](C(=O)N1CCCCCCC1)[C@H]1C(=O)O[C@H](c3ccccc3)[C@H](c3ccccc3)N1[C@@H]2c1ccc(OCCO)cc1 | 0.833
COc1cc(Br)cc(C(O)C2C=CC3C(=O)N(C)C(=O)C3N2N2CCCCC2)c1OC (stereo unspecified) | -0.0708
C=C(C)[C@@H]1CC=C(C(O)C2C=CC3C(=O)N(C)C(=O)C3N2Nc2ccccc2)CC1 (stereo partly specified) | -0.0617
O=C(N1CCCCC1)[C@]1(Cc2ccccc2)N=C(c2ccc(OCCCO)cc2)O[C@@H]1c1ccccc1 | -0.0561
CC(C)c1ccc(NN2C(C(O)c3ccc(B(O)O)cc3)C=CC3C(=O)N(c4ccccc4)C(=O)C32)cc1 (stereo unspecified) | 0.0571
C=CCNC(=O)[C@@H]1[C@H]2C(=O)O[C@H](c3ccccc3)[C@H](c3ccccc3)N2[C@H](c2ccccc2OCCO)[C@@]12C(=O)N(C(=O)OCCOC)c1ccccc12 | -0.0878
CC(C)C(O)C1C=CC2C(=O)N(c3ccccc3)C(=O)C2N1Nc1ccc([N+](=O)[O-])cc1 (stereo unspecified) | 0.185
COC(=O)[C@@]1(Cc2ccc(OC)cc2)[C@@H]2C(=CC(=O)[C@H]2CC(=O)C(=O)N2CCCC2)CN1C(=O)c1ccccc1 | -0.152
COC(=O)[C@@]1(Cc2ccc(OC)cc2)[C@H]2c3cc(C(=O)N(C)C)n(Cc4ccc(S(C)(=O)=O)cc4)c3C[C@H]2CN1C(=O)c1ccccc1 | -0.168
